Source: PubChem BioAssay (National Center for Advancing Translational Sciences (NCATS))
Most compounds without a hit are left out; they make up all but 10% or so of the library.
BAZ2B block – inhibitors of human BAZ2B bromodomain | Q9UIF8 | Potency, µM (series often up to 114 µM), actives largely listed as inhibitors | AlphaScreen BAZ2B-H3K14Ac peptide displacement | hit rate 4.4% among 360,000; also: nearly all actives have a fitted effect of over 60% in size
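Compounds, titrated to a top concentration of 110 uM, were incubated 30 min at room temperature with preformed BAZ2B/acetyl-K14 H3 peptide complex (50 nM each). Proximity signal was measured by AlphaScreen after 20 min with beads.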
G9a inh – blocks human histone lysine methyltransferase G9a; hit rate 8.8% among 350,000; AID 504332; Potency, µM (doses to about 102 µM), usual class: inhibitors; G9a H3K9 monomethylation, AlphaScreen, 2 h; also: nearly all actives have a fitted effect of over 75% in size
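Signal arises when biotinylated H3K9 peptide, once monomethylated, bridges streptavidin donor and antibody-captured acceptor beads. Enzyme at 20 nM was preincubated 15 min with test compounds; peptide 500 nM and SAM 20 uM then reacted for 2 h.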
CtBP-E1A inh – blocks the CtBP interaction with E1A; AlphaScreen GST-E1A/His-CtBP binding, 1536-well; hits give low values; activity change, % (test concentration not listed); hit rate 0.49% among 340,000; AID 651724; in the data active = activity change below about -65%; inconclusive = mostly about -30% to -63%
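AlphaScreen with 125 nM GST-E1A and 125 nM His-CtBP (5X stocks) in Tris pH 8.0, 300 mM NaCl, BSA, Tween 20, TCEP. Compounds preincubated 2 h at 37 deg C, then glutathione donor/nickel acceptor beads added for 1 h at 37 deg C in dark.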
HP1b binding inh – inhibitors of HP1-beta chromodomain binding to methylated histone tails. P83916. hit rate 0.56% among 390,000. AlphaScreen HP1-beta / biotin-H3K9me3 peptide binding. Potency, µM (doses to about 114 µM), actives largely listed as inhibitors; also: nearly all actives have a fitted effect of over 70% in size
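AlphaScreen: HP1-beta (50 nM) preformed 30 min with biotin-H3(1-18)K9me3 peptide (50 nM) in PBS pH 7.4, 0.01% Tween-20. Compound added for 30 min at RT, then streptavidin donor/nickel chelate acceptor beads (10 ug/mL) for 30 min.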
Six1-Eya2 blk – inhibitors of human Six1/Eya2 interaction; hit rate 0.56% among 360,000; activity change, % (test concentration not listed); AID 651725; AlphaScreen GST-Six1/His-Eya2 binding, biochemical; hits give low values; in the data active = activity change below about -65%; inconclusive = mostly about -30% to -63%
Target sequence (O00167 whole entry, looked up): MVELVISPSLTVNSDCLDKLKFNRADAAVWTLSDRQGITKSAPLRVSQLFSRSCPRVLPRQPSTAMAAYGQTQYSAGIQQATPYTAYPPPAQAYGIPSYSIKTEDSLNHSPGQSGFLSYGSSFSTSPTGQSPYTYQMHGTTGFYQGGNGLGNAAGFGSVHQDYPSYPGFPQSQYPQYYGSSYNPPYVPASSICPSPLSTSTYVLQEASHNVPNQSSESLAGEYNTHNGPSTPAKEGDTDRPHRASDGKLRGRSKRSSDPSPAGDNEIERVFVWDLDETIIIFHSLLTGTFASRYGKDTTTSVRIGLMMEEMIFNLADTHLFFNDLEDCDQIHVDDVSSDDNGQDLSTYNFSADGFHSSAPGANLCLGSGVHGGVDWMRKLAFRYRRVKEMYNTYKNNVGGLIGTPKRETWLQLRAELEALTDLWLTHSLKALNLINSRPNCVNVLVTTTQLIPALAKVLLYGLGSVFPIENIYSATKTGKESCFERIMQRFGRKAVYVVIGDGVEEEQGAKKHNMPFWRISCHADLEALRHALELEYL
Target sequence (Q15475 whole entry, looked up): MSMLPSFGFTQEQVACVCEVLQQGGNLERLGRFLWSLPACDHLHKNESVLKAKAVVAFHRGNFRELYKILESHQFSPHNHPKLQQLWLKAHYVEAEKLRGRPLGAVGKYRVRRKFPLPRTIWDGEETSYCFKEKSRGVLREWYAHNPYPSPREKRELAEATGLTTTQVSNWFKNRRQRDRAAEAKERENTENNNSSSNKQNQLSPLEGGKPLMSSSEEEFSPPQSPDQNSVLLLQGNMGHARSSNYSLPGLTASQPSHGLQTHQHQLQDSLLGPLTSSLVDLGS
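AlphaScreen with GST-Six1 and His-Eya2 (5X mix: 250 nM and 500 nM), glutathione donor and nickel acceptor beads; buffer 50 mM Tris pH 8.0, 300 mM NaCl, 1 mM TCEP; 1 h at 37 C in the dark.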
JMJD2A Tudor inh – inhibitors of human JMJD2A Tudor domain. O75164. AlphaScreen JMJD2A-Tudor / H3K4me3 peptide binding. Potency, µM (series often up to 114 µM), most hits filed as inhibitors. hit rate 4.4% among 390,000; also: nearly all actives have a fitted effect of over 50% in size
A number is an active result; . = inactive; ? = inconclusive; / = not tested or not shown; [ ] = dose if it differs, or a comment. Unless noted, calls follow the shape of the dose curve; as a rule, active = well fitted inhibition curve with a large enough effect; inconclusive = small, poorly fitted or top-dose-only effect; inactive = no such curve, though single readings can be large or run the other way.

SMILES	BAZ2B block	G9a inh	CtBP-E1A inh	HP1b binding inh	Six1-Eya2 blk	JMJD2A Tudor inh
COc1ccc(CCN2C(=O)CC(C(N)=O)SC2=Nc2ccccc2)cc1 (stereo not drawn)	?	?	.	.	.	79µM
Cc1cc(C(=O)COc2nncc3ccccc23)c(C)n1C	.	79µM	.	.	.	.
COc1ccc(-c2cc(-c3n[nH]c(=S)n3-c3ccccc3Cl)[nH]n2)cc1	.	7.9µM	.	.	.	.
COc1ccc2cnn(CCOc3cc(C)ccc3C(C)C)c(=O)c2c1OC	.	.	.	.	.	.
CCOc1ccc(NC(=O)Cn2nnc(-c3ccc(C(N)=O)cc3)n2)cc1S(=O)(=O)N1CCCC1	.	79.4µM	.	.	.	.
COC(=O)N1CCC2(CC1)CN(C(=O)Nc1cccc(C#N)c1)C2	/	.[12.7 µM]	/	/	/	/
CC(C)(C)C(CCl)C(=O)NN=C(c1ccccc1)c1ccccc1 (stereo not drawn)	?	.[2.33 µM]	.	.	.	100µM
O=[N+]([O-])c1cc(/C=N/n2c(-c3ccncc3)n[nH]c2=S)ccc1Cl	?	/	.	.	.	?
C#CCOc1ccc(C2C3=C(CC(C)(C)CC3=O)N(CC(=O)O)C3=C2C(=O)CC(C)(C)C3)cc1OC	.	/	/	.	.	.
Cc1ccc(C(=O)Nn2c(O)c(C=C3N=c4ccccc4=N3)sc2=S)cc1	.	.	.	.	.	.
Cc1ccc(S(=O)(=O)NNc2nc3ccccc3nc2C(F)(F)F)cc1	45µM	1.4µM	.	.	.	35µM
CSCc1ccc(C(=O)NC2CC(C)(C)Cc3c2cnn3-c2ccc(F)cc2)o1 (stereo not drawn)	.	.	.	.	.	?
Cc1ccc(C2C(C#N)=C(N)Oc3c2sc2ccccc32)o1 (stereo not drawn)	?	15.8µM	/	/	/	/
O=C(CN1CCOCC1)Nc1nc2ccc(Br)cc2s1	.	50µM	.	.	.	.
COc1ccccc1Cn1[nH]nnc1=S	.	3.2µM	.	?	.	16µM
COc1cc(OC)c(CN2CCN(c3ccc(F)cc3)CC2)cc1Br	50µM	35µM	.	.	?	2.5µM
Cc1ccc(S(=O)(=O)NNC(=O)C2CCN(Cc3ccccc3)CC2)cc1	.	.	.	.	.	79µM
CN(C)CCCn1c2c(c(SCC(=O)Nc3cccc4ccccc34)nc1=O)CCC2	.	50.1µM	.	.	.	.
O=C(C(Cc1ccccc1)N1C(=O)c2ccccc2C1=O)N1CCc2ccccc21 (stereo not drawn)	.	.	.	.	.	.
CC1=C(C(=O)Nc2ccc(C)cc2C)C(CC(C)C)n2nc(SCc3ccccc3C)nc2N1 (stereo not drawn)	.	.	/	.	/	.
c1cc2c(cc1CN1CCN(C3CCCCCC3)CC1)OCO2	18µM	10µM	.	?	.	18µM
CC(C)CCOP(=O)(c1ccc(N(C)C)cc1)C(O)c1ccc(C(C)C)cc1 (stereo not drawn)	.	.[2.33 µM]	/	.	.	.
Cc1ccc(-n2c(O)cnc2Nc2nc(C)cc(C)n2)cc1	.	.[12.7 µM]	.	.	.	?
CCC(=O)N1CCc2cc(Br)cc(S(=O)(=O)CCC(=O)Nc3cccc(C)c3C)c21	.	.	/	.	/	.
O=c1oc(-c2cccc(S(=O)(=O)N3CCOCC3)c2)nc2ccccc12	.	10µM	.	.	.	.
SMILES	BAZ2B block	G9a inh	CtBP-E1A inh	HP1b binding inh	Six1-Eya2 blk	JMJD2A Tudor inh
Nc1c(S(=O)(=O)c2cccs2)c2nc3ccccc3nc2n1CCc1ccccc1	.	.	/	/	/	/
CCOC(=O)c1c(NC(=O)C(C)N2CCN(C(=O)c3ccco3)CC2)sc2c1CCCC2 (stereo not drawn)	.	?	.	.	.	?
CC(OC(=O)C1CCN(S(=O)(=O)c2ccc(C(C)(C)C)cc2)CC1)C(=O)N1CCOCC1 (stereo not drawn)	.	17.8µM	.	.	.	.
COc1ccc(NC(=O)c2ccc(NC(=O)c3nc4nc(C)cc(C)n4n3)cc2)cc1	.	35µM	.	.	.	.
CCN(CC)CCNC(=O)CNC(=O)c1nn(-c2ccc(OC)cc2OC)c(=O)c2ccccc12	.	.	/	.	.	.
COc1ccc(NC(=O)Cn2c(=O)n(CC3CCCO3)c(=O)c3ccccc32)c(OC)c1 (stereo not drawn)	.	.	.	.	.	.
COCC(=O)N1CCC2(CCCN(Cc3ccccc3)C2)CC1	/	.[12.7 µM]	/	/	/	/
Cc1ccc(C23CC4CC(CC(C(=O)NC(C)C(N)=O)(C4)C2)C3)cc1 (stereo not drawn)	.	.	/	.	.	.
CCC(=O)Nc1cccc2cccnc12	.	.	/	.	.	.
CCC(CC)C(C(=O)NCc1ccccc1)N1CCN(C(=O)C2CCCO2)CC1 (stereo not drawn)	/	/	.	/	.	/
CC12CCC(=O)N1C(C(=O)Nc1nc3c(F)cc(F)cc3s1)CS2 (stereo not drawn)	.	44.7µM	.	.	.	.
CN(C)C(CNC(=O)c1ccc(C2SCCS2)cc1)c1ccccc1 (stereo not drawn)	.	50µM	.	.	.	?
CN1Cc2c(N3CCOCC3)nc3sc(C#N)c(N)c3c2CC1(C)C	.	/	.	.	.	.
Cc1[nH]n(-c2ccccc2)c(=O)c1N=Nc1nccs1	32µM	14µM	.	.	.	?
CCCc1nnc(NC(=O)CCC(=O)N2CCN(CCn3c(C)ccc3C)CC2)s1	.	70.8µM	.	.	.	.
COc1ccc(NCc2nnc(SCC(=O)c3ccc(C)cc3)o2)cc1	?	14.1µM	.	.	.	?
O=C(NCC(c1ccc(Cl)cc1)N1CCCCC1)c1ccccc1F (stereo not drawn)	.	?	/	.	/	.
N#CCCn1c(=O)c(-c2cccs2)nc2cnc(Oc3cccc(Cl)c3)nc21	/	.[12.7 µM]	/	/	/	/
CCCCNC(=O)c1nc(C2CCNCC2)oc1-c1cccc(C(F)(F)F)c1	/	/	.	/	.	/
N/C(=N\OC(=O)N1c2ccccc2Sc2ccccc21)c1ccccc1	?	44.7µM	.	.	.	?
Cc1ccc(-n2c(C)cc(/C=N/NC(N)=S)c2C)cc1	?	?	.	.	?	?
O=C(O)c1cnc2ccccc2n1	?	.	.	?	.	20µM
CS(=O)c1ccccc1-c1nc(-c2ccc(Cl)cc2)no1 (stereo not drawn)	.	.	.	.	.	.
NC(=O)c1ccccc1NC(=S)NC(=O)c1ccc(Br)o1	.	45µM	.	.	.	.
O=C(O)CCCC(=O)Nc1ccc(OCc2nc3ccccc3s2)cc1	?	3.16µM	.	?	.	?
